Results filed as inconclusive are left out. Activity calls are given as the source filed them. The calls were made as follows: active = hit-call score of the fitted dose curve at least 0.9, where 1 is the maximum; inconclusive = response in the unintended direction; inactive = score below 0.9.

This assay deals with human Peroxisome Proliferator-activated Receptor delta (PPARd), PPARD (gene 5467) (UniProt Q03181). Nature of the assay: ATG_PPARd_TRANS: Attagene TRANS-FACTORIAL HepG2 Assay for human Peroxisome Proliferator-activated Receptor delta (PPARd) (AID 2283002). The protocol: ATG_TRANS is a cell-based, multiplexed-readout assay that uses HepG2, a human liver cell line, with measurements taken at 24 hours after chemical dosing in a 24-well plate.ATG_PPARd_TRANS is one of 30 assay component(s) measured or calculated from the ATG_TRANS assay. It is designed to make measurements of mRNA induction, a form of inducible reporter, as detected with fluorescence intensity signals by Reverse transcription polymerase chain reaction (RT-PCR) and Capillary electrophoresis technology.Data from the assay component ATG_PPARd_TRANS was analyzed into 1 assay endpoint. This assay endpoint, ATG_PPARd_TRANS, was analyzed in the positive analysis fitting direction relative to DMSO as the negative control and baseline of activity. Using a type of inducible reporter, measures of mRNA for gain-of-signal activity can be used to understand the reporter gene at the transcription factor-level as they relate to the gene PPARD. Furthermore, this assay endpoint can be referred to as a primary readout, because this assay has produced multiple assay endpoints where this one serves a reporter gene function. To generalize the intended target to other relatable targets, this assay endpoint is annotated to the nuclear receptor intended target family, where the subfamily is non-steroidal.
human Peroxisome Proliferator-activated Receptor delta (PPARd), PPARD (gene 5467), sequence (Q03181 whole entry, looked up): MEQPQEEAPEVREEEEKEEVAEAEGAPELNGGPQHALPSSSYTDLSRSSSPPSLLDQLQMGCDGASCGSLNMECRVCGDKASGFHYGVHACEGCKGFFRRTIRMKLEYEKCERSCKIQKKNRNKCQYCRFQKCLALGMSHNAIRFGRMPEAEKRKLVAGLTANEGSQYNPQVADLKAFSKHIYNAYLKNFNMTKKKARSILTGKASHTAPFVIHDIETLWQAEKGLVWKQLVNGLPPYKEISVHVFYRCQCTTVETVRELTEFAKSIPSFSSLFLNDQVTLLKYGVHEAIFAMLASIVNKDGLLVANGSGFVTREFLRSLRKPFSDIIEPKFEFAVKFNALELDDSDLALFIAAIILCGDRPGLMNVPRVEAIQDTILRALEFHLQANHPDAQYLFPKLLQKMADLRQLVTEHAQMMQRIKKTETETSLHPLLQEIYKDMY
Human liver HepG2 cells are transiently transfected with multiple reporter transcription units (MRTUs) in 6-well plates using FuGene 6 reagent (Roche; 3 ml FuGene/1 mg DNA). The MRTU constructs are regulated by a cis-regulating element (promoter). […] A major difference between the CIS and TRANS system is that in CIS activities of endogenous TFs are measured, whereas the TRANS assay evaluates changes in activities of exogenous, chimeric NR-Gal4 proteins. […] At the end of 24 hour incubation, total RNA was isolated using TriZol reagent (Invitrogen). The isolated RNA is then reverse-transcribed using oligo(dT) primer and Mo-MLV reverse transcriptase (Invitrogen) with DNAse I (Ambion) treatment for 30 min. The one-tenth of the produced cDNA was amplified by PCR using Taq DNA polymerase (Invitrogen) and two reporter sequence-specific primers. The PCR products were fluorescently labeled by primer extension with 6-arboxyfluorescein (6-FAM) 5'-labeled reporter sequence-specific primer (2 min at 95 C, 20 s at 68 C and 10 min at 72 C) and these products were digested with 5U of HpaI (New England Biolabs) for 2h at 37 C. The fragments were purified using Qiaquick PCR columns (Qiagen), analyzed on an ABI 3130xL genetic analyzer (Applied Biosystems) with peak positions identified by using a set of X-rhodamine (ROX)-labeled MapMarker1000 molecular weight standards (BioVentures). The raw capillary electrophoresis data was processed using Attagraph software (Attagene).
`O=C1CCCCCN1`: the call was inactive. Still for that read-out and setting: for `CCOC(=O)COc1ccc2c(c1)CC(NCC(O)c1cccc(Cl)c1)CC2` (stereo not given) the value was “inactive”. The AC50 is the concentration at which the activity in the assay is half-maximal. `CN(C)c1ccc(Cc2ccc(N(C)C)cc2)cc1`: the AC50 is 58.5 µM (active). Regarding `COc1ccc2sc(C(=O)Nc3nnn[nH]3)c(OC(C)C)c2c1`, the call was inactive. On to `CCNc1ccccc1`, for which the result was inactive.

`Cc1c(-c2cccnc2)c2ccccc2n1CCCCC(=O)O`: the outcome was inactive. With `CCC(C)(C)C(=O)O[C@H]1C[C@@H](C)C=C2C=C[C@H](C)[C@H](CC[C@@H]3C[C@@H](O)CC(=O)O3)[C@H]21`, the outcome was inactive. With `O=C1OC(=O)C2C3C=CC(C3)C12` (stereo not given), the outcome was inactive. Take `Cc1ccc(S(=O)(=O)O)cc1C`: the molecule was classed as inactive. On the same count and under the same terms, the entry for `COC(=O)c1c(Cl)c(Cl)c(C(=O)OC)c(Cl)c1Cl` is “inactive”. In the case of `COc1cccc(-c2ccc(/C=C\CN3CCCCCC3)cc2Cl)c1`, the call was inactive. For `Cc1ccc(C)c(O)c1`, the molecule was classed as inactive. With `CCCCCCCCCCCCCCCO`, the result was inactive. In the case of `Cc1ccc(N)cc1O`, the result was inactive. For `CCOc1cccc(-n2cc(C(=O)N3CCN(c4cc(C(=O)O)c5ccccc5c4)CC3)nc2-c2ccc(C)cc2)c1`, the call was inactive. As for `COc1ccc(/C=C/S(=O)(=O)NC(=O)c2ccc(C)cc2Cl)cc1`, the molecule was called inactive. On to `CCn1nc(Cc2ccccc2)cc1C1CCN(C[C@H]2C[C@H](N(C)[C@@H](C(=O)O)C(C)C)C[C@@H]2c2cccc(F)c2)CC1`, for which the outcome was inactive.

Take `O=C1CCC(N2C(=O)c3ccccc3C2=O)C(=O)N1` (stereo not given): the call was inactive. Take `CCCCCCCCCCCCc1ccccc1`: the result was inactive.

As to `CNCc1ccc(NC(=O)c2c[nH]c3c2C(=O)CCC3)cc1`, the molecule was called inactive. Regarding `CCCN(C1CCN(C(=O)C2CCNCC2)CC1)[C@@H]1CCc2ccc(OC)cc2C1`, the call was inactive. With `COc1ccc(-n2nc(C(F)F)cc2-c2ccc(S(C)=O)cc2)cc1` (stereo not given), the result was inactive.

As to `C[C@](N)(Cc1ccc(O)c(O)c1)C(=O)O`, the outcome was inactive. Same read-out and setting: for `CN(C)c1ccc(N=NS(=O)(=O)O)cc1` the value was “inactive”; for `Clc1nc(Cl)c(Cl)c(Cl)c1Cl`, “inactive”. Turning to `O=c1n(CC2CO2)c(=O)n(CC2CO2)c(=O)n1CC1CO1` (stereo not given), the result was inactive. On to `O=C(CCCCCCCCc1cccnc1)N1CCC(C=C(c2ccccc2)c2ccccc2)CC1`, for which the call was inactive. `CC[C@H]1CC[C@H](NCc2cc3c(cc2OC)[C@H]2C[C@H]2C(=O)N3C)[C@H](c2ccccc2)N1`: the call was inactive.

As for `Fc1ccccc1[C@@H](F)COC1CCC(Nc2ncnc3[nH]ncc23)CC1` (stereo not given in full), the call was inactive.

Consider `COC(=O)c1ccccc1O`, for which the result was inactive. For `O=C(O)c1cc(N=Nc2ccc(S(=O)(=O)Nc3ccccn3)cc2)ccc1O`, the molecule was classed as inactive. On to `CC(O)CN(CCN(CC(C)O)CC(C)O)CC(C)O` (stereo not given), for which the outcome was inactive.

As for `CCCCC(CC)COC(=O)CCCCCCCCC(=O)OCC(CC)CCCC` (stereo not given), the molecule was called inactive. As for `O=c1[nH]c2ccc(S(=O)CCN3CCC(Cc4ccc(F)cc4)CC3)cc2o1` (stereo not given), the result was inactive.

For `Oc1ccc2c(c1)-c1ccccc1C2`, the result was inactive. As for `CNS(=O)(=O)c1cc(C(=O)N2CCC(CCN3C4CCC3CC(n3c(C)nc5ccccc53)C4)(c3cccc(F)c3)CC2)c(Cl)cc1F` (stereo not given), the result was inactive. Take `Cc1[nH]cnc1C[C@H]1CCc2c(C)c3ccccc3n2C1=O`: the result was inactive.

As to `NC(=O)NO`, the molecule was classed as inactive. Take `CC1(C)C(=O)N(Br)C(=O)N1Br`: the outcome was inactive. Consider `O=C(O)c1cccc(N(Cc2cccnc2)c2ccc(OC(F)F)c(OC(F)F)c2)c1`, for which the result was inactive.

The record behind these values is PubChem BioAssay (EPA / NIEHS).
